Measured values reported in PubChem BioAssay (NCI).
Compounds without any hit were thinned out: in the full panel of roughly 79,000, 15% have a hit. Activity calls are given as the source filed them. Cut-off read from the data, not from the text of the source: active = growth inhibition above about 70%; inactive = the rest.

What was measured:
[1] = NCI Yeast Anticancer Drug Screen. Data for the mec2-1 strain (AID 157); conditions: S. cerevisiae mec2-1 strain, hits give high values
Outline: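 Using mec2-1 yeast: add compound, measure growth, express inhibition versus vehicle-treated cultures.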

[2] = NCI Yeast Anticancer Drug Screen. Data for the rad14 strain (AID 159);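 note: 0% = growth of vehicle-treated control cultures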; conditions: S. cerevisiae rad14 strain growth inhibition, hits give high values
Outline: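 Readout: yeast growth inhibition, referenced to vehicle-only cultures. Strain bears a defined alteration in DNA damage repair.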

[3] = NCI Yeast Anticancer Drug Screen. Data for the sgs1 mgt1 strain (AID 161);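 note: 0% = growth of cultures given vehicle only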; conditions: S. cerevisiae sgs1 mgt1 strain, hits give high values
Outline: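 Yeast cells carrying a defined DNA-repair defect were exposed to test compounds. Growth inhibition was measured relative to vehicle-treated controls.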

[4] = NCI Yeast Anticancer Drug Screen. Data for the CLN2oe strain (AID 163);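 note: 0% = growth of vehicle-only control cultures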; conditions: S. cerevisiae CLN2oe strain, hits give high values
Outline: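 Whole-cell yeast growth assay. A strain engineered for altered cell-cycle control received compound, and inhibition relative to vehicle-treated cultures was recorded.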

[5] = NCI Yeast Anticancer Drug Screen. Data for the cln2 rad14 strain (AID 165);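 note: 0% = growth equal to vehicle treated cultures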; conditions: S. cerevisiae cln2 rad14 strain, hits give high values
Outline: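 Yeast strain cln2 rad14, bearing defects in cell cycle control and DNA repair, serves as the test system; values reflect growth inhibition compared with vehicle.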

[6] = NCI Yeast Anticancer Drug Screen. Data for the bub3 strain (AID 167); conditions: S. cerevisiae bub3 mutant strain, hits give high values
Outline: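 Part of a panel of yeast mutants defective in DNA damage repair or cell cycle regulation. Each strain is grown with compound, and inhibition is calculated relative to solvent-treated cultures.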

[7] = NCI Yeast Anticancer Drug Screen. Data for the wt2 strain (AID 169);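 note: 0% = growth of vehicle-treated yeast cultures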; conditions: S. cerevisiae wt2 strain growth inhibition, hits give high values
Outline: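 Treated yeast vs. vehicle-treated yeast: growth inhibition determined.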

[8] = NCI Yeast Anticancer Drug Screen. Data for the mlh1 strain (AID 171);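 note: 0% = growth of vehicle-treated control cultures of the same strain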; conditions: S. cerevisiae mlh1 strain growth inhibition, hits give high values
Outline: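 A yeast strain with a defined genetic lesion serves as the test organism. Cultures receive compound or vehicle, and growth is measured.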

[9] = NCI Yeast Anticancer Drug Screen. Data for the sgs1 strain (AID 173);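 note: 0% = growth of vehicle-only control cultures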; conditions: S. cerevisiae sgs1 mutant, hits give high values
Outline: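 A genetically defined yeast mutant is incubated with the test compound, and its growth is compared to that of the same strain given vehicle.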

[10] = NCI Yeast Anticancer Drug Screen. Data for the mlh1 rad18 strain (AID 175); conditions: S. cerevisiae mlh1 rad18 strain growth inhibition, hits give high values
Outline: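 Steps: expose repair-defective yeast to compound; measure growth; express inhibition against vehicle-treated controls.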

[11] = NCI Yeast Anticancer Drug Screen. Data for the rad52 strain (AID 147);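 note: 0% = growth of vehicle-treated control cultures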; conditions: S. cerevisiae rad52 mutant growth inhibition, hits give high values
Outline: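 Here a repair-compromised yeast strain receives each compound; its growth is then quantified and normalised to vehicle-only controls.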

[12] = NCI Yeast Anticancer Drug Screen. Data for the wt1 strain (AID 149);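 note: 0% = growth of vehicle-treated wt1 cultures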; conditions: S. cerevisiae wt1 strain (SPY 50644) growth inhibition, hits give high values
Outline: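 The wt1 strain was treated with compounds, and growth was compared with vehicle-treated cultures to give inhibition.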

[13] = NCI Yeast Anticancer Drug Screen. Data for the rad50EPP+ strain (AID 151);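 note: 0% = growth of vehicle-treated control cultures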; conditions: S. cerevisiae rad50 mutant strain, hits give high values
Outline: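 Read-out is yeast growth inhibition relative to vehicle; cells used were the rad50EPP+ strain.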

[14] = NCI Yeast Anticancer Drug Screen. Data for the mgt1 strain (AID 153); conditions: S. cerevisiae mgt1 mutant growth inhibition, hits give high values
Outline: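 Measured: inhibition of mgt1 yeast growth by compound, normalized to vehicle-treated cultures.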

[15] = NCI Yeast Anticancer Drug Screen. Data for the rad50 strain (AID 155);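 note: 0% = growth of vehicle-only cultures of the same strain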; conditions: S. cerevisiae rad50 strain growth inhibition, hits give high values
Outline: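 Cells are treated with compound, grown, and their growth is then scored against vehicle-only cultures of the same repair-deficient yeast strain.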

[16] = NCI Yeast Anticancer Drug Screen. Data for the rad18 strain (AID 177); conditions: S. cerevisiae rad18 mutant growth inhibition, hits give high values
Outline: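 Measured value is growth inhibition of a yeast strain bearing a DNA repair alteration, referenced to vehicle-treated cells.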

[17] = at 5.0 µM (retest, dose inferred, filed as 0.5)
[18] = at 50.0 µM (retest, dose inferred, filed as 5.0)

Measured: growth inhibition

CCOC(=O)C1([Se]c2ccccc2)CCCC1=O (centres undefined)
inactive: [1]; [17] -18% | [1]; at 11.0 µM 9% | [1]; at 33.0 µM 30% | [1]; [18] 43% | [1]; at 100.0 µM -11% | [2]; at 1.2 µM -9% | [2]; at 3.7 µM 1% | [2]; at 11.0 µM -11% | [2]; at 33.0 µM 25% | [3]; [17] -3% | [3]; [18] 59% | [4]; at 1.2 µM 2% | [4]; at 3.7 µM 6% | [4]; at 11.0 µM 16% | [4]; at 33.0 µM 11% | [4]; at 100.0 µM 68% | [5]; [17] 14% | [5]; [18] 52% | [6]; at 1.2 µM -4% | [6]; at 3.7 µM 0% | [6]; [17] 10% | [6]; at 11.0 µM -13% | [6]; at 33.0 µM 13% | [7]; at 1.2 µM 2% | [7]; at 3.7 µM 21% | [7]; at 11.0 µM 22% | [7]; at 33.0 µM 49% | [8]; at 1.2 µM 8% | [8]; at 3.7 µM 6% | [8]; at 11.0 µM 33% | [8]; at 33.0 µM 58% | [9]; at 1.2 µM 22% | [9]; at 3.7 µM 42% | [9]; at 11.0 µM 56% | [10]; [17] 34%
active: [1]; at 50.0 µM 71.8% | [2]; at 100.0 µM 94% | [3]; at 50.0 µM 84.2% | [5]; at 50.0 µM 73.2% | [6]; [18] 82% | [6]; at 50.0 µM 81.2% | [6]; at 100.0 µM 90% | [7]; at 100.0 µM 88% | [8]; at 100.0 µM 83% | [9]; at 33.0 µM 75% | [9]; at 100.0 µM 97% | [10]; [18] 87% | [10]; at 50.0 µM 76.6%

Cc1ccc2c(c1)C1(C)c3cc(C)ccc3SP1S2 (centres undefined)
inactive: [11]; at 1.2 µM 20% | [11]; at 3.7 µM 22% | [11]; at 11.0 µM 20% | [11]; at 33.0 µM 51% | [11]; at 100.0 µM 55% | [12]; at 1.2 µM 19% | [12]; at 3.7 µM 9% | [12]; at 11.0 µM 25% | [12]; at 33.0 µM 26% | [12]; at 100.0 µM 36% | [13]; at 1.2 µM 4% | [13]; at 3.7 µM 7% | [13]; at 11.0 µM 17% | [13]; at 33.0 µM 47% | [13]; at 100.0 µM 50% | [14]; at 1.2 µM 10% | [14]; at 3.7 µM 3% | [14]; at 11.0 µM 9% | [14]; at 33.0 µM 37% | [14]; at 100.0 µM 43% | [15]; at 1.2 µM 17% | [15]; at 3.7 µM 11% | [15]; [17] -4% | [15]; at 11.0 µM 18% | [15]; at 33.0 µM 39% | [15]; [18] 51% | [15]; at 100.0 µM 54% | [1]; at 1.2 µM 11% | [1]; at 3.7 µM 21% | [1]; [17] -12% | [1]; at 11.0 µM 18% | [1]; at 33.0 µM 30% | [1]; [18] 17% | [1]; at 50.0 µM 40.1% | [1]; at 100.0 µM 30% | [2]; at 1.2 µM 0% | [2]; at 3.7 µM -10% | [2]; at 11.0 µM -23% | [2]; at 33.0 µM 15% | [2]; at 100.0 µM 29% | [3]; [17] 6% | [3]; [18] 54% | [3]; at 50.0 µM 63% | [4]; at 1.2 µM 15% | [4]; at 3.7 µM -13% | [4]; at 11.0 µM -14% | [4]; at 33.0 µM 25% | [4]; at 100.0 µM 4% | [5]; [17] 28% | [5]; at 50.0 µM 52.9% | [6]; at 1.2 µM 23% | [6]; at 3.7 µM 18% | [6]; [17] -3% | [6]; at 11.0 µM 20% | [6]; at 33.0 µM 22% | [6]; [18] 59% | [6]; at 50.0 µM 42.8% | [6]; at 100.0 µM 42% | [7]; at 1.2 µM 13% | [7]; at 3.7 µM 1% | [7]; at 11.0 µM 18% | [7]; at 33.0 µM 36% | [7]; at 100.0 µM 50% | [8]; at 1.2 µM -5% | [8]; at 3.7 µM -22% | [8]; at 11.0 µM -3% | [8]; at 33.0 µM 26% | [8]; at 100.0 µM 39% | [9]; at 1.2 µM 6% | [9]; at 3.7 µM 4% | [9]; at 11.0 µM 18% | [9]; at 33.0 µM 46% | [9]; at 100.0 µM 51% | [10]; [17] 4% | [10]; at 50.0 µM 46.9% | [16]; at 1.2 µM 8% | [16]; at 3.7 µM -3% | [16]; at 11.0 µM 7% | [16]; at 33.0 µM 27% | [16]; at 100.0 µM 52%
active: [15]; at 50.0 µM 71.7% | [5]; [18] 71% | [10]; [18] 74%

CCCCN(CCCC)CC(C(C)=O)C(c1ccccc1)c1c(O)c2ccccc2oc1=O (centres undefined)
inactive: [11]; at 1.2 µM 2% | [11]; at 3.7 µM 3% | [11]; at 11.0 µM 2% | [11]; at 33.0 µM 3% | [11]; at 100.0 µM 2% | [12]; at 1.2 µM 0% | [12]; at 3.7 µM -1% | [12]; at 11.0 µM -1% | [12]; at 33.0 µM -3% | [12]; at 100.0 µM -4% | [13]; at 1.2 µM -7% | [13]; at 3.7 µM -5% | [13]; at 11.0 µM -6% | [13]; at 33.0 µM -8% | [13]; at 100.0 µM -3% | [14]; at 1.2 µM 1% | [14]; at 3.7 µM 2% | [14]; at 11.0 µM 3% | [14]; at 33.0 µM 0% | [14]; at 100.0 µM -1% | [15]; at 1.2 µM 2% | [15]; at 3.7 µM 2% | [15]; [17] 22% | [15]; at 11.0 µM 4% | [15]; at 33.0 µM 3% | [15]; [18] 22% | [15]; at 100.0 µM 1% | [1]; at 1.2 µM 3% | [1]; at 3.7 µM 2% | [1]; [17] 25% | [1]; at 11.0 µM -1% | [1]; at 33.0 µM -1% | [1]; [18] 25% | [1]; at 50.0 µM 69.6% | [1]; at 100.0 µM 5% | [2]; at 1.2 µM 5% | [2]; at 3.7 µM 3% | [2]; at 11.0 µM 2% | [2]; at 33.0 µM -2% | [2]; at 100.0 µM -24% | [3]; [17] 10% | [3]; [18] 10% | [4]; at 1.2 µM 1% | [4]; at 3.7 µM 6% | [4]; at 11.0 µM 5% | [4]; at 33.0 µM -2% | [4]; at 100.0 µM -3% | [5]; [17] 51% | [5]; [18] 51% | [6]; at 1.2 µM 4% | [6]; at 3.7 µM 2% | [6]; [17] 4% | [6]; at 11.0 µM 15% | [6]; at 33.0 µM 22% | [6]; [18] 4% | [6]; at 100.0 µM 6% | [7]; at 1.2 µM 0% | [7]; at 3.7 µM -1% | [7]; at 11.0 µM 0% | [7]; at 33.0 µM -1% | [7]; at 100.0 µM 4% | [8]; at 1.2 µM 0% | [8]; at 3.7 µM -2% | [8]; at 11.0 µM -2% | [8]; at 33.0 µM 1% | [8]; at 100.0 µM -28% | [9]; at 1.2 µM -4% | [9]; at 3.7 µM -6% | [9]; at 11.0 µM -7% | [9]; at 33.0 µM -4% | [9]; at 100.0 µM 9% | [10]; [17] 22% | [10]; [18] 22% | [16]; at 1.2 µM -3% | [16]; at 3.7 µM -9% | [16]; at 11.0 µM -10% | [16]; at 33.0 µM -12% | [16]; at 100.0 µM -8%
active: [15]; at 50.0 µM 71.3% | [3]; at 50.0 µM 84.2% | [5]; at 50.0 µM 81.5% | [6]; at 50.0 µM 74.5% | [10]; at 50.0 µM 76.8%
